Test results from PubChem BioAssay AID720566 (Broad Institute, 2013).
Entries with a potency or affinity are not part of this list. Active and inactive are the calls of the source.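 How the source made its calls: active means in all runs, an absorbance decrease of 25% or more of the average positive control decrease; inconclusive means runs conflict, with both active and inactive results; inactive means all runs inactive, opposite-direction effects included.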

These molecules were tested against Protein disulfide-isomerase A6 (Homo sapiens) (UniProt Q15084) (assay: inhibitors of ERp5-mediated insulin aggregation, dose response, biochemical, turbidity, absorbance 650 nm, cherry-picked samples (AID 720566;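 further: negative values mean less insulin aggregation so ERp5 inhibition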)). Settings: Recombinant ERp5 insulin aggregation; series mostly up to 35 µM.
Protein disulfide-isomerase A6 (Homo sapiens), sequence (Q15084 whole entry, looked up): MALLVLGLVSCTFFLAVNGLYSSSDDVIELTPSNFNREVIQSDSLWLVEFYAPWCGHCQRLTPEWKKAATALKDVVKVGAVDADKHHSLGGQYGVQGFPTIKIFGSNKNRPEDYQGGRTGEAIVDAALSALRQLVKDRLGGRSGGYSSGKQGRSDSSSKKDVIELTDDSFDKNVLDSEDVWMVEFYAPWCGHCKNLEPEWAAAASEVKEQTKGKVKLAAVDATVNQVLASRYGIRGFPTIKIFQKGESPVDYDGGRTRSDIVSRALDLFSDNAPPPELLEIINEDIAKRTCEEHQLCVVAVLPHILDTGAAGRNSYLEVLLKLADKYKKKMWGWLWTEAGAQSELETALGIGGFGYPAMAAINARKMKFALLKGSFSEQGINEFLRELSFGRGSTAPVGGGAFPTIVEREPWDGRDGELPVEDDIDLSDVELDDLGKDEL

outcome, inactive:
COc1ccc(NC(=O)N(C)C[C@H]2Oc3ccc(NS(=O)(=O)c4ccccc4)cc3C(=O)N([C@@H](C)CO)C[C@@H]2C)cc1
C[C@@H]1CN([C@@H](C)CO)C(=O)c2cc(NS(=O)(=O)c3ccccc3)ccc2O[C@H]1CN(C)C(=O)Nc1ccc2c(c1)OCO2
CCCNC(=O)C[C@@H]1C[C@H]2c3cc(NC(=O)CC4CC4)ccc3O[C@H]2[C@H](CO)O1
CCCC(=O)N1CC2(C1)CN(C(=O)C1CCCCC1)[C@H](CO)c1[nH]c3cc(OC)ccc3c12
C[C@@H]1CN([C@H](C)CO)C(=O)c2cc(NC(=O)Nc3cccc4ccccc34)ccc2O[C@@H]1CN(C)C(=O)Nc1cccc2ccccc12
COc1ccc2c3c([nH]c2c1)[C@H](CO)N(C(=O)NC(C)C)CC31CN(C(=O)C2CCCC2)C1
C[C@@H]1CN([C@H](C)CO)C(=O)Cc2cc(NS(=O)(=O)c3ccc(F)cc3)ccc2O[C@@H]1CN(C)S(=O)(=O)c1cn(C)cn1
CN(CC(=O)Nc1ccc(F)cc1)CC(=O)NC1CCCCC1
Cc1noc(C)c1NC(=O)Nc1cccc2c1O[C@H](CN(C)S(=O)(=O)c1ccc(Cl)cc1)[C@@H](C)CN([C@H](C)CO)C2=O
C[C@@H]1CN([C@@H](C)CO)C(=O)Cc2cc(NC(=O)Nc3ccc(C(F)(F)F)cc3)ccc2O[C@@H]1CN(C)Cc1ccc(Cl)c(Cl)c1
C[C@H]1CN([C@@H](C)CO)C(=O)Cc2cc(NC(=O)Nc3cccc4ccccc34)ccc2O[C@H]1CN(C)C(=O)Nc1cccc2ccccc12
C[C@H](CO)N1C[C@H](C)[C@H](CN(C)C(=O)CCC(F)(F)F)OCCCC[C@H](C)Oc2ccc(NS(=O)(=O)c3ccc(Cl)cc3)cc2C1=O
Cc1cc(Br)cc(Br)c1OCC(=O)NNC(=O)CCC(=O)NCc1ccccc1
C[C@@H]1CCCCO[C@@H](CN(C)C(=O)CCC(F)(F)F)[C@H](C)CN([C@@H](C)CO)C(=O)c2cc(NS(=O)(=O)c3ccc(Cl)cc3)ccc2O1
COc1ccc2c3c([nH]c2c1)[C@H](CO)N(C(=O)C1CCOCC1)CC31CCN(Cc2nccs2)CC1
O=C(C[C@H]1C[C@H]2c3cc(NC(=O)CC4CC4)ccc3O[C@H]2[C@@H](CO)O1)NCc1ccc(-c2ccccc2)cc1
COCC(=O)N(C)C[C@H]1Oc2cc(C#CC(C)(C)O)ccc2S(=O)(=O)N([C@H](C)CO)C[C@H]1C
C[C@H](CO)N1C[C@H](C)[C@@H](CN(C)S(=O)(=O)c2ccc(Oc3ccccc3)cc2)OCc2cnnn2CCCC1=O
C[C@H]1CN([C@@H](C)CO)C(=O)c2cccc(NC(=O)Nc3cccc4ccccc34)c2O[C@@H]1CN(C)C(=O)Nc1ccc(C(F)(F)F)cc1
C[C@@H]1CCCCO[C@@H](CN(C)Cc2ccc(C(=O)Nc3ccccc3N)cc2)[C@@H](C)CN([C@H](C)CO)C(=O)c2cc(NS(=O)(=O)c3cccs3)ccc2O1
COCCNC(=O)C[C@@H]1C[C@H]2c3cc(NC(=O)NC4CCCC4)ccc3O[C@H]2[C@@H](CO)O1
C[C@@H]1CN([C@@H](C)CO)S(=O)(=O)c2ccc(C#Cc3cccnc3)cc2O[C@H]1CN(C)C(=O)CN(C)C
O=C(CCN1C(=O)/C(=C\c2ccccc2)SC1=S)NCCCN1CCOCC1
COC(=O)[C@]1(C)N[C@H](CN(C)S(=O)(=O)c2ccc(OC(F)(F)F)cc2)[C@@H]2C(=O)N(C)C(=O)[C@@H]21
CN(C)C(=O)C[C@H]1C[C@H]2c3cc(NS(C)(=O)=O)ccc3O[C@H]2[C@@H](CO)O1
C[C@H]1CN([C@@H](C)CO)C(=O)Cc2cc(NC(=O)c3ccncc3)ccc2O[C@H]1CN(C)S(=O)(=O)c1cn(C)cn1
CCCNC(=O)C[C@@H]1C[C@@H]2c3cc(NS(C)(=O)=O)ccc3O[C@@H]2[C@H](CO)O1
Cc1cc2occ(CC(=O)NNC(=O)c3ccccc3)c2cc1C
O=C(c1cccc(F)c1)N1CCCCN2[C@H](C1)[C@H](c1ccc(-c3ccccc3)cc1)[C@@H]2CO
C[C@@H]1CN([C@@H](C)CO)C(=O)c2cccc(NS(=O)(=O)c3ccc(F)cc3)c2O[C@H]1CN(C)S(=O)(=O)c1ccccc1
